CYP2C19 activ: activators of human cytochrome P450 2C19. recombinant CYP2C19, luciferin-H EGE luminescence; hits give high values; 0 = fully inhibited enzyme, 1 = untreated enzyme. activation factor at 5 µM. 96,000 tested, under 10 active;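 active means activation factor of at least 2 at 5 µM in the primary screen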
Target sequence (P33261 whole entry, looked up): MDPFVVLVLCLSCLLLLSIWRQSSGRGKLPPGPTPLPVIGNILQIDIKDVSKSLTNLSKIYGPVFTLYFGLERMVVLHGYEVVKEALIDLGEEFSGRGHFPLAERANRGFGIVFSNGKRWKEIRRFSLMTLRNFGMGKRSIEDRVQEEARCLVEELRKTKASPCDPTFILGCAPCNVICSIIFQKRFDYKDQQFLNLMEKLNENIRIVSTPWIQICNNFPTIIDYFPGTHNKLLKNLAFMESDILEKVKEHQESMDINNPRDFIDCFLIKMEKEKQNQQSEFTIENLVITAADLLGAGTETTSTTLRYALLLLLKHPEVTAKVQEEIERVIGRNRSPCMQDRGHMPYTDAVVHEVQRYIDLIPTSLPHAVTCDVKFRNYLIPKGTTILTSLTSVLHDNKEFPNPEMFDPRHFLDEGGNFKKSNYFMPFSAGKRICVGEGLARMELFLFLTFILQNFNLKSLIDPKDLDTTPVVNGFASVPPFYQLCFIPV
CYP2C9 inhib: human CYP2C9 inhibition; P11712; CYP2C9 Supersomes, luciferin-H conversion, luminescence; inhibition, % at 5 µM; hit rate 20% among 96,000; AID 777;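 active means blocking of liver enzyme CYP2C9 beyond about 50% at 5 µM, limit read from the data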
CYP2C9 act: activators of human CYP2C9; P11712; recombinant CYP2C9, luciferin-H conversion, luminescence; hits give high values; factor 1 = untreated enzyme, 0 = blocked; activation factor at 5 µM; hit rate 1.4% among 96,000;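 active means activation factor of 2 or more for CYP2C9 at a 5 µM dose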
CYP2C19 inhib: inhibitors of human CYP2C19. P33261. CYP2C19 Supersomes, luciferin-H EGE luminescence, 30 min. inhibition, % at 5 µM. hit rate 21% among 96,000;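 active means CYP2C19 inhibition above a set limit at 5 µM in the primary screen, cut at about 50% in these data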
Cav3 T inh: inhibitors of human Cav3.2 T-type calcium channel. O95180. Cav3.2-expressing cells, Fluo-4 calcium fluorescence FDSS; hits give low values. B-score at 10 µM. hit rate 4% among 100,000;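 active means single-dose well whose peak fluorescence ratio is a statistical outlier from its plate by either plate-standardised score or position-corrected B-score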
Of the large screens only hits and unclear results are named; the others gave an inactive call. Hits are enriched below; roughly 27% of the tested compounds scored in any of these assays.

CC1=C(C(=O)Nc2ccccc2)C(c2ccc(C)cc2)N=C(Nc2nc3ccccc3o2)N1 (stereo not drawn)	none
CC(NC(=O)CCSc1nc(-c2ccco2)cc(C(F)(F)F)n1)c1ccccc1 (stereo not drawn)	CYP2C19 inhib 53, Cav3 T inh -6
O=C(CSc1c[nH]c2ccccc12)NCC1CCCO1 (stereo not drawn)	CYP2C19 inhib 53.5
CCS(=O)(=O)Nc1ccc(C(=O)CC2(O)C(=O)Nc3ccc(Br)cc32)cc1 (stereo not drawn)	none
Cc1cc(NC(=O)CSc2nc(-c3cccnc3)ccc2C#N)no1	none
C=CCn1c(-c2csc(-c3ccccc3)n2)n[nH]c1=S	none
CCCOc1ccc(C(=O)Nn2c(C)nc3ccccc3c2=O)cc1	none
O=C(COC(=O)C1CCC1)Nc1ccc(Oc2ccccc2)cc1	CYP2C19 inhib 55.0
Cc1cc(C)n(CC(=O)c2ccc(Br)cc2)c(=O)c1C#N	none
COC(=O)c1cccc(OCC(O)Cn2cnc3cc(C)c(C)cc32)c1 (stereo not drawn)	none
O=C(OCc1cnc(Cl)s1)c1ccccc1Cl	CYP2C19 inhib 77
Cc1ccc2oc(-c3ccc(NC(=O)c4ccc5c(c4)OCO5)cc3)nc2c1	none (no result: CYP2C19 activ, CYP2C9 inhib, CYP2C9 act, CYP2C19 inhib)
Cc1ccccc1NC(=O)CNc1ccccc1C(=O)NCc1ccco1	CYP2C19 inhib 68
COC(=O)CCC(=O)Nc1ccc(Cl)c(Cl)c1	none
CCOC(=O)N1CCN(C(=O)CSCC(=O)Nc2nc(-c3cccs3)cs2)CC1	none (no result: CYP2C19 activ, CYP2C9 inhib, CYP2C9 act, CYP2C19 inhib)
Cc1ccc2nc(NC(=O)CSCc3ccccc3)sc2c1	none
CCC(C)N(C(=O)Cn1nnc2ccccc21)C(C(=O)Nc1ccc(F)cc1)c1cccc(OC)c1 (stereo not drawn)	none
COc1ccc2[nH]c3c(N4CCN(Cc5ccc6c(c5)OCO6)CC4)ncnc3c2c1	CYP2C9 inhib 82, CYP2C19 inhib 58
C=CCNc1nc(N(c2ccccc2)c2ccccc2)nc(-n2ccnc2)n1	none
O=S(=O)(N1CCOCC1)n1c(Cc2ccccc2)nc2ccccc21	CYP2C19 inhib 75
COc1cc(S(=O)(=O)N2CCCCCC2)c(OC)cc1Br	CYP2C9 inhib 75, CYP2C19 inhib 96
CCOC(=O)c1cccc(NC(=O)CSc2nnc(CNc3ccc(C)cc3)n2CC)c1	CYP2C9 inhib 70, CYP2C19 inhib 66, Cav3 T inh -4.1
Cc1ccc(-c2n[nH]c(=O)c3ccccc23)cc1N	CYP2C19 inhib 67.6
O=C(CCC(=O)c1ccc(F)cc1)OC1CCOC1=O (stereo not drawn)	CYP2C19 inhib 78
CCOCCCNC(=O)Cn1cc2c(n1)CCCCC2	none
CC(=O)Nc1cc2c(cc1NC(=O)Cn1nc(-c3ccc4c(c3)OCCO4)ccc1=O)OCCO2	CYP2C19 inhib 55
COc1ccc(C(=O)Nc2cccc(OC)c2)cc1	none
COc1ccc(N2CCN(C(=S)Nc3cccc(C)c3)CC2)cc1	none (no result: Cav3 T inh)
CC(C)NC(=O)c1cc(-c2ccco2)nn1-c1ccc(Cl)cc1	none
Cn1c(=O)[nH]c(=O)c2c1nc(N1CCN(Cc3ccccc3)CC1)n2CCSc1ncccn1	CYP2C19 inhib 75.4
CCCCCn1c(CN2CCN(c3cccc(Cl)c3)CC2)nc2c1c(=O)n(C)c(=O)n2C	CYP2C9 inhib 54.6
CCCN1CCN(CCCNC(=O)c2cc3c(=O)n(C)c4ccccc4c3n2C)CC1	CYP2C9 inhib 67.2
CCn1cnc2cc(NCc3ccc(C)cc3)ccc21	CYP2C19 inhib 74.9
COc1cc(/C=C2/N=C(C3CCCCC3)OC2=O)cc(OC)c1OC	CYP2C9 inhib 62
Cc1cc(N2C(=O)C(=O)/C(=C(/O)c3ccccc3)C2c2cccs2)no1 (stereo not drawn)	CYP2C9 inhib 71
CC(=O)c1ccc(-c2nc3c4ccccc4ccn3c2C(C)=O)o1	none (no result: Cav3 T inh)
Cc1onc(-c2c(F)cccc2Cl)c1C(=O)N1CCc2ccccc2C1	CYP2C9 inhib 68, CYP2C19 inhib 96
Cc1ccc([N+](=O)[O-])cc1-c1[nH]c(-c2ccc(O)c(O)c2)nc1-c1ccccc1	CYP2C9 inhib 88, CYP2C19 inhib 52
COC(=O)Nc1ccc(S(=O)(=O)N2CCCc3ccccc32)cc1	Cav3 T inh -6.1
CC1=CC(=O)c2c(O)ccc(O)c2C1=O	Cav3 T inh -5.47 (no result: CYP2C19 activ, CYP2C9 inhib, CYP2C9 act, CYP2C19 inhib)
O=C(CN1CCN(CCC(=O)Nc2ccccc2F)CC1)Nc1ccc(F)cc1	CYP2C9 inhib 64
Cn1c(C(O)c2ccc3c(c2)OCO3)nc2ccccc21 (stereo not drawn)	CYP2C9 inhib 62, CYP2C19 inhib 97
CN/S(=N/S(=O)(=O)c1ccccc1)c1ccc(C)cc1 (stereo not drawn)	CYP2C19 inhib 76
CCCNC(=O)c1ccc(CNc2c(N3CCC(C(=O)OCC)CC3)c(=O)c2=O)cc1	none
C=CCn1c(SCC(=O)Nc2cccc3ccccc23)nnc1-c1cnccn1	CYP2C19 inhib 55
O=C(CCN1c2ccccc2Sc2ccccc21)OCC(=O)N1CCN(C(=O)c2ccco2)CC1	none
CN(C)S(=O)(=O)c1c(Cl)cccc1Cl	none
O=C(COc1cc(Cl)c(Cl)cc1Cl)Nc1ccncc1	CYP2C9 inhib 100, CYP2C19 inhib 99
CCOC(=O)CCn1nnc(N)n1	none
CCCCCn1nc(C)c(/C=N\NC(=O)c2cc(C)oc2C)c1C	none (no result: CYP2C19 activ, CYP2C9 inhib, CYP2C9 act, CYP2C19 inhib)
COc1cc(Cl)c(S(=O)(=O)NCc2ccccn2)cc1Cl	CYP2C19 inhib 81
COc1cccc(NC(=O)c2ccc(CN3CCN(c4ccccc4)CC3)cc2)c1	Cav3 T inh -5.42
N#Cc1nc(-c2ccco2)oc1NCc1cccnc1	none
Cc1ccnc(NC(=O)CCCOc2cc(=O)n(C)c3ccccc23)c1	none
CCOC(=O)Cn1nnnc1CN(CCc1ccccc1)Cc1cc2cc(CC)ccc2[nH]c1=O	CYP2C9 inhib 71.5, Cav3 T inh -4.4
CCC(=O)NC(Nc1sc2c(c1C(=O)OC)CCN(C)C2)(C(F)(F)F)C(F)(F)F	none (no result: CYP2C19 activ, CYP2C9 inhib, CYP2C9 act, CYP2C19 inhib)
CCOc1ccc(CCn2c(-c3ccco3)nc3ccccc3c2=O)cc1OCC	CYP2C19 inhib 79 (no result: Cav3 T inh)
CCn1ccc(C(=O)NC2=C(C#N)CCC2)n1	none
COC(=O)c1ccc(Nc2nc(C)cc(C)n2)cc1	none
O=C(NCC(=O)N(Cc1ccco1)C(C(=O)NC1CCCC1)c1cccnc1)c1cccs1 (stereo not drawn)	CYP2C9 inhib 86
Cc1ccc(C(=O)Nc2nc(C)c(C)s2)o1	none
COc1cccc2c1OC1(C)CC2NC(=O)N1c1cccc(C(=O)N2CCN(c3ccccn3)CC2)c1 (stereo not drawn)	none
CCn1cnc2cc(NCc3cccc(OC)c3O)ccc21	none
Cc1cccc(C)c1Nc1nnc(SCC(=O)NCc2ccco2)s1	CYP2C19 inhib 70

Source: PubChem BioAssay (several laboratories)
